The campaign covered roughly 5,500 compounds. About 2,000 (36%) were called active. About 18% were inconclusive and are not listed. Cut-off read from the data, not from the text of the source: active = normalized growth mostly below about 0.91 (no sharp cut-off); inconclusive = no clear call, values can overlap the other calls; inactive = mostly above about 0.92. The list shows a part of the results.
Experiment: chemical genetic growth profiling, strain panel (AID 1159580);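 note: tested at 20 µM; growth read once vehicle control cultures reached saturation at 30 °C; 1 = growth at the plate median or of vehicle wells; lower values mean less growth of the strain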
Conditions: growth OD

Measured: normalized growth

CCC(=O)c1c(O)cc(O)cc1O
inactive: S. cerevisiae deletion strains, locus YKL009W, strain mrt4, stronger effect = lower value 1.03 | S. cerevisiae deletion strains, locus YKL068W, stronger effect = lower value 0.989 | S. cerevisiae deletion strains, locus YKL085W, strain MDH1 (second series), stronger effect = lower value 0.986 | S. cerevisiae deletion strains, locus YKL085W, strain MDH1, stronger effect = lower value 0.986 | S. cerevisiae deletion strains, locus YKL160W, strain elf1, stronger effect = lower value 0.972 | S. cerevisiae deletion strains, locus YKL190W, strain CNB1, stronger effect = lower value 1 | S. cerevisiae deletion strains, locus YKR001C, strain vps1, stronger effect = lower value 0.959 | S. cerevisiae deletion strains, locus YKR026C, strain gcn3, stronger effect = lower value 0.992 | S. cerevisiae deletion strains, locus YKR091W, strain srl3, stronger effect = lower value 0.988 | S. cerevisiae deletion strains, locus YLL001W, strain dnm1, stronger effect = lower value 0.99 | S. cerevisiae deletion strains, locus YLL026W, stronger effect = lower value 0.999 | S. cerevisiae deletion strains, locus YLL041C, strain sdh2, stronger effect = lower value 0.985 | S. cerevisiae deletion strains, locus YLR027C, strain aat2, stronger effect = lower value 0.987 | S. cerevisiae deletion strains, locus YLR039C, strain RIC1, stronger effect = lower value 0.938 | S. cerevisiae deletion strains, locus YLR058C, strain SHM2, stronger effect = lower value 1 | S. cerevisiae deletion strains, locus YLR102C, strain apc9, stronger effect = lower value 0.979 | S. cerevisiae deletion strains, locus YLR113W, strain HOG1, stronger effect = lower value 0.974 | S. cerevisiae deletion strains, locus YLR221C, strain rsa3, stronger effect = lower value 1.01 | S. cerevisiae deletion strains, locus YLR258W, strain gsy2, stronger effect = lower value 0.996 | S. cerevisiae deletion strains, locus YLR262C, strain YPT6 (second series), stronger effect = lower value 1.01 | S. cerevisiae deletion strains, locus YLR262C, strain YPT6, stronger effect = lower value 0.991 | S. cerevisiae deletion strains, locus YLR268W, strain sec22, stronger effect = lower value 0.968 | S. cerevisiae deletion strains, locus YLR320W, strain mms22, stronger effect = lower value 1.01 | S. cerevisiae deletion strains, locus YLR330W, strain CHS5, stronger effect = lower value 1 | S. cerevisiae deletion strains, locus YLR342W, strain FKS1 (second series), stronger effect = lower value 1 | S. cerevisiae deletion strains, locus YLR342W, strain FKS1, stronger effect = lower value 0.978 | S. cerevisiae deletion strains, locus YLR357W, strain rsc2, stronger effect = lower value 0.968 | S. cerevisiae deletion strains, locus YLR370C, strain arc18, stronger effect = lower value 0.981 | S. cerevisiae deletion strains, locus YLR371W, strain rom2, stronger effect = lower value 0.982 | S. cerevisiae deletion strains, locus YLR384C, strain iki3, stronger effect = lower value 0.98 | S. cerevisiae deletion strains, locus YLR418C, strain cdc73, stronger effect = lower value 0.94 | S. cerevisiae deletion strains, locus YML016C, strain PPZ1, stronger effect = lower value 0.999 | S. cerevisiae deletion strains, locus YML032C, strain rad52, stronger effect = lower value 0.981 | S. cerevisiae deletion strains, locus YML120C, strain ndi1, stronger effect = lower value 0.991 | S. cerevisiae deletion strains, locus YML124C, strain tub3, stronger effect = lower value 0.978 | S. cerevisiae deletion strains, locus YMR058W, strain fet3, stronger effect = lower value 0.978 | S. cerevisiae deletion strains, locus YMR078C, strain ctf18, stronger effect = lower value 0.976 | S. cerevisiae deletion strains, locus YMR125W, strain sto1, stronger effect = lower value 0.985 | S. cerevisiae deletion strains, locus YMR129W, stronger effect = lower value 0.988 | S. cerevisiae deletion strains, locus YMR205C, strain PFK2, stronger effect = lower value 0.998 | S. cerevisiae deletion strains, locus YMR223W, strain ubp8, stronger effect = lower value 0.978 | S. cerevisiae deletion strains, locus YMR231W, strain pep5, stronger effect = lower value 0.991 | S. cerevisiae deletion strains, locus YMR263W, strain SAP30, stronger effect = lower value 1.01 | S. cerevisiae deletion strains, locus YMR307W, strain GAS1, stronger effect = lower value 1.01 | S. cerevisiae deletion strains, locus YNL067W, strain RPL9B, stronger effect = lower value 1.01 | S. cerevisiae deletion strains, locus YNL071W, strain lat1, stronger effect = lower value 0.995 | S. cerevisiae deletion strains, locus YNL128W, strain TEP1, stronger effect = lower value 1.01 | S. cerevisiae deletion strains, locus YNL153C, strain GIM3, stronger effect = lower value 1.02 | S. cerevisiae deletion strains, locus YNL183C, strain NPR1, stronger effect = lower value 0.953 | S. cerevisiae deletion strains, locus YNL209W, strain ssb2, stronger effect = lower value 0.992 | S. cerevisiae deletion strains, locus YNL233W, strain BNI4, stronger effect = lower value 0.988 | S. cerevisiae deletion strains, locus YNL248C, strain rpa49, stronger effect = lower value 1 | S. cerevisiae deletion strains, locus YNL250W, strain rad50, stronger effect = lower value 0.981 | S. cerevisiae deletion strains, locus YNL271C, strain bni1, stronger effect = lower value 0.979 | S. cerevisiae deletion strains, locus YNL298W, strain CLA4, stronger effect = lower value 0.973 | S. cerevisiae deletion strains, locus YNL307C, strain MCK1, stronger effect = lower value 0.991 | S. cerevisiae deletion strains, locus YNL322C, strain KRE1 (second series), stronger effect = lower value 0.97 | S. cerevisiae deletion strains, locus YNL322C, strain KRE1, stronger effect = lower value 1.01 | S. cerevisiae deletion strains, locus YNR049C, strain mso1, stronger effect = lower value 0.987 | S. cerevisiae deletion strains, locus YNR052C, strain pop2, stronger effect = lower value 0.983 | S. cerevisiae deletion strains, locus YOL006C, strain TOP1, stronger effect = lower value 1.12 | S. cerevisiae deletion strains, locus YOL012C, strain htz1 0.785 | S. cerevisiae deletion strains, locus YOL147C, strain pex11, stronger effect = lower value 0.97 | S. cerevisiae deletion strains, locus YOR001W, strain rrp6, stronger effect = lower value 1.02 | S. cerevisiae deletion strains, locus YOR061W, strain CKA2, stronger effect = lower value 1.01 | S. cerevisiae deletion strains, locus YOR069W, strain VPS5, stronger effect = lower value 1 | S. cerevisiae deletion strains, locus YOR070C, strain gyp1, stronger effect = lower value 0.985 | S. cerevisiae deletion strains, locus YOR080W, strain dia2, stronger effect = lower value 0.981 | S. cerevisiae deletion strains, locus YOR083W, strain WHI5, stronger effect = lower value 0.983 | S. cerevisiae deletion strains, locus YOR106W, strain vam3, stronger effect = lower value 0.987 | S. cerevisiae deletion strains, locus YOR136W, strain idh2, stronger effect = lower value 0.984 | S. cerevisiae deletion strains, locus YOR144C, strain elg1, stronger effect = lower value 0.986 | S. cerevisiae deletion strains, locus YOR184W, strain ser1, stronger effect = lower value 0.992 | S. cerevisiae deletion strains, locus YOR231W, strain MKK1, stronger effect = lower value 1.01 | S. cerevisiae deletion strains, locus YOR265W, strain rbl2, stronger effect = lower value 0.982 | S. cerevisiae deletion strains, locus YOR270C, strain vph1, stronger effect = lower value 1.04 | S. cerevisiae deletion strains, locus YOR290C, strain snf2, stronger effect = lower value 0.973 | S. cerevisiae deletion strains, locus YOR316C, strain cot1, stronger effect = lower value 0.984 | S. cerevisiae deletion strains, locus YPL051W, strain arl3, stronger effect = lower value 0.973 | S. cerevisiae deletion strains, locus YPL055C, strain LGE1, stronger effect = lower value 1.02 | S. cerevisiae deletion strains, locus YPL078C, strain atp4, stronger effect = lower value 0.996 | S. cerevisiae deletion strains, locus YPL106C, strain sse1, stronger effect = lower value 0.938 | S. cerevisiae deletion strains, locus YPL240C, strain hsp82, stronger effect = lower value 0.991 | S. cerevisiae deletion strains, locus YPL241C, strain CIN2, stronger effect = lower value 0.996 | S. cerevisiae deletion strains, locus YPL256C, strain CLN2, stronger effect = lower value 0.997 | S. cerevisiae deletion strains, locus YPR119W, strain clb2, stronger effect = lower value 0.971 | S. cerevisiae deletion strains, locus YPR141C, strain kar3, stronger effect = lower value 0.974 | S. cerevisiae deletion strains, locus YPR163C, strain tif3, stronger effect = lower value 0.991 | S. cerevisiae deletion strains, locus YPR167C, strain met16, stronger effect = lower value 0.98 | S. cerevisiae deletion strains, strain wtn01, stronger effect = lower value 0.978 | S. cerevisiae strains, strain wild type, stronger effect = lower value 1.01

— PubChem BioAssay AID1159580 (chemical genetic matrix, 2015)
